# Rows were chosen to be rich in hits. Some 6.7% of all compounds tested hit in one or more screens of this group.
# C diff growth – C. difficile growth inhibition. growth activity, negative = inhibition, % at 16 µg/mL (by protocol). actives 0.25% (n = 86,000). Clostridium difficile clinical isolate growth, OD600, 24 h; stronger effect = lower value. AID 1259249;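 active = mean growth activity at or below -80% and every replicate also at or below -80%; inconclusive = mean at or below -80% but some replicate above -80%; inactive = mean growth activity above -80%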;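 also: 0% = DMSO wells and -100% = levofloxacin 16 µg/mL wells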
# Pf Dd2 inh – P. falciparum Dd2 growth inhibition; SYBR Green, 72 h; stronger effect = lower value; activity change, % at 10 µM; actives 2.3% (n = 94,000); AID 1159554; in the data active = activity change below about -80%; inconclusive = no clear call, values can overlap the other calls
# T cruzi growth-1 – blocks T. cruzi growth in NIH3T3 culture; inhibition, % at 8.34 µM; AID 624255; T. cruzi beta-gal in NIH3T3, GalScreen luminescence, 90 h; actives 5.9% (n = 77,000);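 active = mean inhibition above about 93%, with at least 55% of replicates each passing it, limit read from the data, passing the limit was not always enough; inconclusive = only one of those two conditions holds; inactive = neither condition holds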
# T cruzi growth-2 – Trypanosoma cruzi proliferation inhibition; shares compounds with T cruzi growth-1; T. cruzi beta-gal in NIH3T3, GalScreen luminescence, 90 h; inhibition, % at 8.35 µM; actives 72% (n = 5,600); AID 651739;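 active = mean replicate inhibition above about 95% and at least 55% of replicates individually reaching it, limit read from the data; inconclusive = only one of the two criteria is met; inactive = neither criterion is met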
# T cruzi growth-3 – blocks T. cruzi growth in NIH3T3 host cells | shares compounds with T cruzi growth-1 | T. cruzi beta-gal in NIH3T3, GalScreen luminescence, 90 h | actives 21% (n = 5,600) | inhibition, % at 2.09 µM | AID 651740;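 active = mean inhibition above about 95%, with at least 55% of replicates also reaching it, limit read from the data; inconclusive = meets just one of the two conditions; inactive = meets neither condition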;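 also: plate controls were neutral control median for no effect and positive control median for full effect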
# NIH3T3 tox – kills mouse NIH/3T3 fibroblasts; actives 14% (n = 5,600); AID 651742; cytotoxicity (signal decrease), % at 8.35 µM; shares compounds with T cruzi growth-1; NIH/3T3 viability, CellTiter-Glo ATP luminescence, 90 h;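 active = mean signal decrease across replicates above about 35% based on untreated-well scatter, with enough replicates individually passing, limit read from the data; inconclusive = no rule stated though some were filed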;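 also: 0% = median of neutral control wells and 100% = median of positive control wells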
# 3T3 cytotox 2 – kills mouse NIH/3T3 fibroblasts; shares compounds with T cruzi growth-1; NIH/3T3 viability, CellTiter-Glo ATP luminescence, 90 h; inhibition, % at 24.9 µM; actives 56% (n = 5,600);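 active = mean loss of cell viability signal at or above a set limit, and enough replicates individually reaching it; inconclusive = meets only the mean limit or only the replicate share; inactive = meets neither condition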;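 also: 0% = median of neutral control wells and 100% = median of positive control wells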
# * hit, by the source's call; ? = inconclusive; . = no result given.
SMILES,C diff growth,Pf Dd2 inh,T cruzi growth-1,T cruzi growth-2,T cruzi growth-3,NIH3T3 tox,3T3 cytotox 2
C[C@@H]1CN([C@@H](C)CO)C(=O)c2cc(NC(=O)Nc3ccc(C(F)(F)F)cc3)ccc2O[C@@H](C)CCCCO[C@@H]1CN(C)Cc1ccc2c(c1)OCO2,-10,-66,123*,98*,113*,14,20
C[C@@H]1CN([C@H](C)CO)S(=O)(=O)c2ccc(C#Cc3ccc(F)cc3)cc2O[C@H]1CN(C)C,9,-5,-36,.,.,.,.
CNC(=O)C[C@@H]1CC[C@H]2[C@H](COc3ccc(NC(=O)Nc4ccccc4F)cc3C(=O)N2C)O1,-1,5,35,.,.,.,.
OC[C@@H]1[C@@H](c2ccc(-c3ccc(F)cc3)cc2)[C@H]2CN(CCC(F)(F)F)CCCCN12,21,-65,104*,96*,103*,96*,105*
CCCNC(=O)C[C@@H]1CC[C@@H]2[C@H](COc3ccc(NC(=O)COC)cc3C(=O)N2C)O1,2,3,-28,.,.,.,.
C[C@@H]1CN([C@@H](C)CO)C(=O)c2cc(NC(=O)Nc3cccc4ccccc34)ccc2O[C@@H](C)CCCCO[C@@H]1CN(C)Cc1ccccc1,7,-61,116*,110*,101*,27,?
COc1ccc2c3c(n(C)c2c1)[C@@H](CO)N(C(=O)CC1CC1)CC31CCN(C(=O)C2CCC2)CC1,-7,-50,.,.,.,.,.
Cc1ccc(-c2cnc3c(c2)C(=O)N([C@@H](C)CO)C[C@@H](C)[C@@H](CN(C)C(=O)c2cccnc2)O3)cc1,-4,-7,35,.,.,.,.
C[C@H](CO)N1C[C@H](C)[C@@H](CN(C)Cc2ccc(C(F)(F)F)cc2)OCCCC[C@H](C)Oc2ccc(NS(=O)(=O)c3cccs3)cc2C1=O,6,-30,?,99*,105*,44*,106*
O=C(C[C@@H]1CC[C@@H]2[C@H](COC[C@H](O)CN2C(=O)c2cccnc2)O1)NCc1ccc(Cl)cc1,-3,4,45,.,.,.,.
C[C@H]1CN([C@@H](C)CO)S(=O)(=O)c2ccc(C#Cc3ccncc3)cc2O[C@H]1CN(C)C(=O)Nc1ccc2c(c1)OCO2,5,-73,41,.,.,.,.
C[C@H]1CN([C@@H](C)CO)S(=O)(=O)c2ccc(C#CC3(O)CCCC3)cc2O[C@H]1CN(C)C(=O)Cc1cccnc1,-1,-8,19,.,.,.,.
C[C@@H]1CCCCO[C@@H](CN(C)Cc2ccc3c(c2)OCO3)[C@@H](C)CN([C@@H](C)CO)C(=O)c2cc(NC(=O)Nc3ccc(F)cc3)ccc2O1,7,-26,98*,110*,81,-3,17
C[C@@H]1CN([C@@H](C)CO)C(=O)c2cc(NC(=O)Nc3cccc4ccccc34)ccc2O[C@@H](C)CCCCO[C@H]1CN(C)C(=O)Nc1cccc2ccccc12,.,-9,8,.,.,.,.
COc1ccc(CN(C)C[C@H]2Oc3ccc(NS(=O)(=O)c4ccc(Cl)cc4)cc3CC(=O)N([C@H](C)CO)C[C@H]2C)cc1,-15,6,86,.,.,.,.
C[C@@H]1CN([C@@H](C)CO)C(=O)Cc2cc(NC(=O)C3CCCCC3)ccc2O[C@@H]1CN(C)Cc1ccc(Cl)c(Cl)c1,-1,-7,84,.,.,.,.
Cc1ccccc1-c1ccc([C@H]2[C@@H](CO)N3CCCCN(C(=O)Nc4ccc(F)cc4)C[C@@H]23)cc1,0,12,104*,107*,94,1,56*
CCS(=O)(=O)N1CC2(C1)[C@H](c1ccccc1)[C@H](CO)N2C(=O)C1CC1,3,26,.,.,.,.,.
COc1ccc(NC(=O)Nc2ccc3c(c2)C(=O)N([C@@H](C)CO)C[C@@H](C)[C@H](CN(C)Cc2ccc4c(c2)OCO4)OCCCC[C@@H](C)O3)cc1,2,-68,91,.,.,.,.
COc1ccc(NC(=O)N(C)C[C@H]2OCCCC[C@@H](C)Oc3ccc(NC(=O)Nc4cccc5ccccc45)cc3C(=O)N([C@H](C)CO)C[C@@H]2C)cc1,6,-78,-12,.,.,.,.
C[C@@H]1CCCCO[C@H](CN(C)C(=O)Nc2ccc3c(c2)OCO3)[C@H](C)CN([C@@H](C)CO)C(=O)c2cc(NS(=O)(=O)c3ccc(Cl)cc3)ccc2O1,2,-58,?,102*,36,-7,-16
CC(C)CC#Cc1ccc2c(c1)O[C@H](CN(C)Cc1ccccc1)[C@H](C)CN([C@@H](C)CO)S2(=O)=O,18,-64,122*,93,111*,21,107*
CC(C)NC(=O)Nc1ccc2c(c1)C(=O)N([C@@H](C)CO)C[C@H](C)[C@@H](CN(C)Cc1ccc(Oc3ccccc3)cc1)O2,-9,-22,.,.,.,.,.
C[C@@H]1CCCCO[C@H](CN(C)S(=O)(=O)c2ccccc2)[C@@H](C)CN([C@H](C)CO)C(=O)c2cc(NS(=O)(=O)c3ccc(F)cc3)ccc2O1,-10,-41,14,.,.,.,.
CC(C)CC#Cc1ccc2c(c1)O[C@@H](CN(C)Cc1ccccc1)[C@H](C)CN([C@@H](C)CO)S2(=O)=O,12,-56,125*,106*,?,49*,104*
SMILES,C diff growth,Pf Dd2 inh,T cruzi growth-1,T cruzi growth-2,T cruzi growth-3,NIH3T3 tox,3T3 cytotox 2
C[C@@H]1CN([C@H](C)CO)C(=O)c2cc(NC(=O)Cc3ccccc3)ccc2O[C@@H]1CN(C)Cc1ccc(-c2ccccc2)cc1,-1,-5,114*,113*,83,19,78*
C[C@H]1CCCCO[C@H](CN(C)S(=O)(=O)c2cn(C)cn2)[C@@H](C)CN([C@@H](C)CO)C(=O)c2cc(NS(=O)(=O)c3ccc(Cl)cc3)ccc2O1,4,-17,2,.,.,.,.
CO[C@@H](CN(C)C(=O)c1ccccc1F)[C@@H](C)CN([C@@H](C)CO)S(=O)(=O)c1ccccc1,.,41,6,.,.,.,.
CC(C)NC(=O)N(C)C[C@H]1OCCCC[C@H](C)Oc2ccc(NC(=O)Nc3ccccc3)cc2C(=O)N([C@H](C)CO)C[C@@H]1C,1,-11,34,.,.,.,.
O=C(Nc1ccccc1)N1C[C@@H]2N[C@H](C1)C2c1ccc(-c2cccnc2)cc1 (stereo partly drawn),-5,-9,.,.,.,.,.
C/C=C/c1ccc([C@H]2[C@@H](CO)N3CCCCN(C(=O)Nc4ccccc4F)C[C@H]23)cc1,0,-27,97*,100*,52,9,70*
COc1ccccc1-c1ccc2n(c1=O)C[C@@H]1[C@@H](CO)[C@H](C(=O)N[C@H](C)c3ccccc3)[C@H]2N1C,-2,9,53,.,.,.,.
C[C@H](CO)N1C[C@H](C)[C@H](CN(C)Cc2ccc(Cl)c(Cl)c2)Oc2ccc(N(C)C)cc2CC1=O,31,-13,?,71,12,-4,-1
COc1ccc(NC(=O)N(C)C[C@H]2Oc3c(NC(=O)c4ccc(-c5nccs5)cc4)cccc3C(=O)N([C@H](C)CO)C[C@@H]2C)cc1,-1,9,-52,.,.,.,.
CCCC(=O)Nc1ccc2c(c1)C(=O)N(C)[C@H]1CC[C@H](CC(=O)NCc3ccccc3Cl)O[C@H]1CO2,2,1,-37,.,.,.,.
O=S(=O)(c1ccccc1F)N1CC[C@@H]2[C@H](CO)Nc3ccc(-c4ccccc4F)cc3[C@@H]21,7,8,45,.,.,.,.
C[C@H]1CN([C@@H](C)CO)S(=O)(=O)c2ccc(-c3ccncc3)cc2O[C@@H]1CN(C)S(=O)(=O)c1ccccc1F,4,-55,.,.,.,.,.

# Source: PubChem BioAssay (Broad Institute)
